# Reference: PubChem BioAssay AID1063 (University of Pittsburgh Molecular Library Screening Center, 2008)
# Among all 200,000 compounds or so, about 18,000 (9%) were called active. This is one part of a sample in which actives are shown more often than they occur. Cut-off read from the data, not from the text of the source: active = inhibition above about 50%; inactive = the rest.
# Experiment: Leishmania major promastigote growth inhibition, primary screen (AID 1063);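 note: promastigotes grown with compound for 44 hours at 28 °C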
# Details: Leishmania major promastigotes, resazurin fluorescence viability; at 10 µM; stronger effect = higher value
row,Compound,inhibition
1,COc1ccc(C(=O)C2CCCN(Cc3ccc(C)s3)C2)cc1OC (stereo not given),89.4% (active)
2,CCOC(=O)C(O)(c1ccc(N)c(OC)c1)C(F)(F)F (stereo not given),-13.8% (inactive)
3,COc1ccc(NC(=O)N2CCC3(CC2)OCCO3)c(OC)c1,-0.24% (inactive)
4,Cc1ccsc1C(=O)C1CCCN(Cc2ccc(O)cc2)C1 (stereo not given),83.9% (active)
5,CCN(CC)P(=O)(Oc1cccc(C)c1)N(CC)CC,22.5% (inactive)
6,O=c1[nH]c(=O)n(-c2ccccc2)c(O)c1C=NC12CN3CN(CN(C3)C1)C2,-6.09% (inactive)
7,COC(=O)N1C(c2ccccc2)C1c1ccccc1 (stereo not given),-7.32% (inactive)
8,O=C(NC(c1ccc(Cl)cc1)P(=O)(Oc1ccccc1)Oc1ccccc1)OCc1ccccc1 (stereo not given),10.2% (inactive)
9,Cc1ccc(-n2c(C)cc(/C=C3\C(=O)NC(=O)N(C)C3=O)c2C)cc1C,58% (active)
10,COc1cc(-n2c(=S)[nH]c3ccc(C)cc3c2=O)c(Cl)cc1Cl,43.6% (inactive)
11,CN(C)C(=O)Oc1cc(=O)n2c3c(cccc13)CCC2,23.7% (inactive)
12,O=C(Nc1cccc(OC(=O)N2CCCCC2)c1)N1CCOCC1,0.65% (inactive)
13,O=C(NCC(c1cccnc1)N1CCN(c2ccccc2)CC1)Oc1ccccc1 (stereo not given),86.7% (active)
14,COP(=O)(NS(=O)(=O)c1ccccc1)OC,-6.48% (inactive)
15,CN1CCN(c2cc(N3CCNCC3)ccc2[N+](=O)[O-])CC1,44% (inactive)
16,CCOC(=O)c1c(N)n(CCN2CCOCC2)c2nc3ccccc3nc12,24.6% (inactive)
17,CN(C)c1ccc(/C=C2\CC3C4CC=C5CC(O)CCC5(C)C4CCC3(C)C2=O)cc1 (stereo not given),37% (inactive)
18,O=C(C1CC(=O)N(C2CCCC2)C1)N1CCC2(CC1)OCCO2 (stereo not given),-6.1% (inactive)
19,COc1ccc(NC(=O)c2cn(CCC#N)nc2-c2ccc([N+](=O)[O-])cc2)cc1,-5.27% (inactive)
20,CN1CCN(Cc2ccccc2C(F)(F)F)CC1,0.79% (inactive)

row,Compound,inhibition
1,CCc1nnc(NS(=O)(=O)c2ccc(N=Cc3c(O)n(-c4ccccc4)c(=O)[nH]c3=O)cc2)s1,-1.81% (inactive)
2,O=C(O)CCn1cc(C=C2C(=O)NC(=S)NC2=O)c(-c2cccc(Br)c2)n1,-7.24% (inactive)
3,O=C1NC(=O)N(c2ccccc2)C(=O)/C1=C/c1ccc([N+](=O)[O-])s1,93.8% (active)
4,CC(C)(C)c1ccc(CN2C(=O)CN=C(c3ccccc3)c3ccccc32)cc1,97.3% (active)
5,CN(C)CC1CCCCC1OC(=O)c1ccc(Cl)c(Cl)c1 (stereo not given),56.1% (active)
6,CN(C)CCCN=Cc1c(O)n(Cc2ccco2)c(=O)[nH]c1=O,-6.14% (inactive)
7,CCN(CC)c1ccc([N+](=O)[O-])c2cccnc12,9.8% (inactive)
8,N#Cc1ccc(Cn2cc(C(=O)c3ccco3)c3ccccc32)cc1,93.3% (active)
9,C[N+]1(C)CCOC(O)(c2ccc(-c3ccc(C4(O)C[N+](C)(C)CCO4)cc3)cc2)C1 (stereo not given),20.9% (inactive)
10,Cc1c(C(=O)O)cccc1-n1c(C)cc(/C=C2\C(=O)NC(=O)N(c3ccc4c(c3)OCO4)C2=O)c1C,2.09% (inactive)
11,c1ccc2sc(C3CCCNC3)nc2c1 (stereo not given),31.9% (inactive)
12,C=CCn1c(O)c(/C=N/N2CCOCC2)c(=O)[nH]c1=S,-4.94% (inactive)
13,O=C(COC(=O)Cc1ccccc1)Nc1ccc(F)cc1,0.24% (inactive)
14,Cc1cc(/C=C2/C(=O)NC(=O)N(Cc3ccco3)C2=O)c(C)n1-c1ccc(C(=O)O)cc1,-6.68% (inactive)
15,CNC(=S)N/N=C1\C2CN3CCN(C2)CC1(c1ccccc1)C3,-5.87% (inactive)
16,NC(=O)Cn1cc(C(=O)c2ccccc2F)c2ccccc21,-6.3% (inactive)
17,Fc1ccc(N2CCN(Cc3ccc4c(c3)OCO4)CC2)cc1,44.5% (inactive)
18,O=C(COc1ccc2ccccc2c1)N1CCN(Cc2ccncc2)CC1,44.3% (inactive)
19,COc1cc(Cn2c(N)c(C(=O)NCc3ccco3)c3nc4ccccc4nc32)cc(OC)c1OC,100% (active)
20,COc1ccc(-c2nn(CCC#N)cc2C(=O)O)cc1,-0.84% (inactive)

row,Compound,inhibition
1,O=C(OCCN1CCOCC1)C1(c2ccccc2)CCCC1,1.57% (inactive)
2,OCC#CC[N+]1(CC#Cc2ccccc2)CCCC1,-1.69% (inactive)
3,COc1ccc(CN2CCN(c3ccccc3F)CC2)c(OC)c1,9.36% (inactive)
4,C[C@@]1([C@@H](NP(=O)(c2ccccc2)c2ccccc2)c2ccccc2)C[C@H]1CCO,-1.91% (inactive)
5,CC(C)CN1CCN(Cc2ccccc2C(F)(F)F)CC1CCO (stereo not given),1.28% (inactive)
6,Cc1ccc(-c2nn(CCC#N)cc2C(=O)O)cc1C,-5.5% (inactive)
7,COc1ccccc1N1CCN(C(CNC(=O)Oc2ccccc2)c2cccnc2)CC1 (stereo not given),90.8% (active)
8,N#CC1=C(N)Oc2c(c(=O)oc3ccccc23)C1c1ccccc1OC(=O)c1cccs1 (stereo not given),8.6% (inactive)
9,CCC(=O)CC(c1ccc([N+](=O)[O-])cc1)c1c(O)c2ccccc2oc1=O (stereo not given),-15.5% (inactive)
10,CC(C)N(CC#CCC1(O)c2ccccc2-c2ccccc21)C(C)C,2.06% (inactive)
11,COP(=O)(OC)C(NC(=O)c1ccc(C)cc1)C(Cl)(Cl)Cl (stereo not given),-7.25% (inactive)
12,N=c1ccccn1Cc1ccccc1,-0.35% (inactive)
13,CC1CCCCN1Cc1cccnc1 (stereo not given),-6.9% (inactive)
14,Cc1ccc(-c2nc3ccccc3c(=O)n2-c2ccc(Br)cn2)cc1,3.21% (inactive)
15,COc1cccc(N2C(=O)NC(=O)/C(=C\c3ccc([N+](=O)[O-])s3)C2=O)c1,93.6% (active)
16,CN(C)c1nc(N(C)C)nc(N(C#N)CCCl)n1,-4.48% (inactive)
17,Cc1ccc(-c2cc(C(=O)N3CCC4(CC3)OCCO4)no2)cc1,3.46% (inactive)
18,CN(C)/C=C(\C=[N+](C)C)c1[nH]ncc1[N+](=O)[O-],-3.98% (inactive)
19,CC1=CC(=Cc2sc3ccccc3[n+]2C)C=C(C)O1,100% (active)
20,CCCCC(=O)N/N=C/c1c(O)n(CC)c(=S)n(CC)c1=O,-5.9% (inactive)
